The record followed here is PubChem BioAssay (NCATS).

Inconclusive results are not listed. Entries that show only a call come without a potency. Calls of active or inactive are those of the source. The call rests on the fitted dose curve; in most records, active means well fitted curve in the direction sought with a large enough effect; inconclusive means small, poorly fitted or top-dose-only effect, or another doubt; inactive means no such curve, though single readings can be large; an effect the other way counts as inactive or inconclusive.
Potency means the concentration at half of the fitted maximal effect.

Calcium and integrin-binding protein 1 (Homo sapiens), sequence (Q99828 whole entry, looked up): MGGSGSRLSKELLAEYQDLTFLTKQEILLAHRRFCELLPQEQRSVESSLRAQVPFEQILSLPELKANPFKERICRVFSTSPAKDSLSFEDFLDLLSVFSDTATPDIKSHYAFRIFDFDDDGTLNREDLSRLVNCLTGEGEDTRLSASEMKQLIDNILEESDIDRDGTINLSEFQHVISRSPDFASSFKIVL

The target of the first assay is Calcium and integrin-binding protein 1 (Homo sapiens) (UniProt Q99828). The experiment in a line: Confirmatory qHTS for Identification of Calcium Integrin Binding Protein 1 (CIB1) Competitor (AID 1508617). Further: nearly all actives have a fitted effect of over 65% in size. As to conditions: CIB1 binding competition assay, biochemical qHTS; series mostly up to 114 µM. Summed up:
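Confirmatory qHTS measures displacement of a FITC-alphaIIb peptide (100 nM) from CIB1-GST (1 uM) by fluorescence polarization. Calcium-containing HEPES buffer, pH 7.4; two 15 min room-temperature incubations.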
Regarding `c1ccc(-n2ccc(-c3nnc4n3CCCCC4)c2)cc1`, the Potency was 50.1 µM (active).

In the case of `CC(OC(=O)c1ccc(S(C)(=O)=O)c([N+](=O)[O-])c1)C(=O)NC1C2CC3CC(C2)CC1C3` (centres undefined), the Potency entry was “inactive”.

Take `Cc1ccc2nc3sc(C(=O)NCc4ccco4)cc3cc2c1`: the Potency entry was “inactive”.

`O=C(Nc1nc(-c2ccccc2)cs1)c1ccncc1NS(=O)(=O)c1cccc2cccnc12`: the Potency was 35.5 µM (active).

Turning to `Cc1ccc(S(=O)(=O)Nc2ccc(Br)cc2C(=O)Nc2nc(-c3ccccc3)cs2)cc1`, the Potency result was “inactive”.

In the case of `NC(=O)c1ccc(O)c2ncccc12`, the Potency result is “inactive”.

A further assay has the same target. The experiment in a line: Primary qHTS for Identification of Calcium Integrin Binding Protein 1 (CIB1) Competitor (AID 1508620). The settings on record: CIB1-GST / FITC-alphaIIb peptide fluorescence polarization; series mostly up to 114 µM. Put shortly:
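Fluorescence polarization competition: GST-tagged CIB1 (1 uM final) preincubated with compound 15 min at room temperature, then FITC-labelled alphaIIb peptide (100 nM final) added. After 15 min at room temperature, polarization read at Ex 480/Em 540.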
(In general: Quantitative high-throughput screening tests each substance at several concentrations.)
For the compound `Fc1ccccc1-c1nc(-c2ccc(-c3nn[nH]n3)cc2)no1`, the Potency entry is “inactive”.

As to `CC(=O)NC(c1cccs1)c1cc(Br)c2cccnc2c1O` (centres undefined), the Potency result was “inactive”.

As to `CCN(CC)c1cc2c(cc1S(=O)(=O)Nc1ccc(C)c(C)c1)CCC(=O)N2`, the Potency entry was “inactive”.

For the compound `O=S(=O)(Nc1nccs1)c1ccc(Nc2nc(-c3ccccc3)cs2)cc1`, the Potency was 50.1 µM (active).

Turning to `Fc1ccc(-c2ccc(Nc3nc(-c4ccncc4)nc4ccccc34)cc2F)cc1`, the Potency result is “inactive”.

Consider `Cc1cc(C)nc(NC(=S)N2CCN(c3ccc(C(F)(F)F)cc3[N+](=O)[O-])CC2)c1`, for which the Potency result was “inactive”.

Turning to `Oc1ccc(/C=C/c2ccccc2)c2cccnc12`, the Potency result is “inactive”.

Regarding `O=C(O)c1ccccc1SC1=NS(=O)(=O)c2ccccc21`, the Potency result was “inactive”.

For `O=c1c2ccccc2nc2sc(Nc3ccc(F)cc3)nn12`, the Potency entry is “inactive”.

With `Cc1ccc(CNc2ncnc3ccc(-c4ccc([C@@H](C)O)o4)cc23)o1`, the Potency entry was “inactive”.

Consider `NC[C@@H](O)c1ccc(O)c(O)c1`, for which the Potency result was “inactive”.

For the compound `CC(C)Nc1nc(C#N)nc(Nc2ccccc2)n1`, the Potency entry was “inactive”.

Regarding `NC(=O)C1CCN(c2ncc(Br)s2)CC1`, the Potency is 39.8 µM (active).

Consider `CN(C(=O)c1cccs1)c1cccnc1`, for which the Potency was 50.1 µM (active).

Regarding `N=c1c2c(ccn1Cc1ccccc1)Oc1ccc3ccccc3c1C2c1ccccc1` (centres undefined), the Potency result is “inactive”.

For `O=C1CCCC2=C1C1(CCCC1)N=C(Nc1nc3cc(Br)ccc3o1)N2`, the Potency result is “inactive”.

Take `NC(=O)C1CCN(c2nc(-c3ccccc3)cs2)CC1`: the Potency result was “inactive”.

Regarding `CC1(C)OB(c2ccc(O)c3ncc(N4CCNCC4)cc23)OC1(C)C`, the Potency was 50.1 µM (active).

For `Cc1c(Cl)cccc1NS(=O)(=O)c1cc2c(cc1F)NC(=O)CC2`, the Potency entry is “inactive”.

Turning to `CN(CCc1cnc[nH]1)c1ncnc2ccc(-c3ccc4c(c3)OCO4)cc12`, the Potency result is “inactive”.

Consider `CN(Cc1ccccc1)C(=O)C1CCN(Cc2cccc3ccccc23)CC1`, for which the Potency result was “inactive”.

As to `O=C(CCC#CCSc1nnc(-c2cccc3ccccc23)o1)c1ccccc1`, the Potency result was “inactive”.

Take `O=C(O)c1ccc(O)c2ncc(-c3n[nH]nc3-c3ccccc3)cc12`: the Potency entry is “inactive”.

For `c1ccc(-n2ccc(-c3nnc4n3CCCCC4)c2)cc1`, the Potency is 79.4 µM (active).

For the compound `Cc1ccc2nc3sc(C(=O)NCc4ccco4)cc3cc2c1`, the Potency result is “inactive”.

For the compound `Cc1cc(N[S+](=O)([O-])c2cc3c(cc2Cl)NC(=O)CO3)ccc1Br`, the Potency result was “inactive”.

Consider `C(=Nc1cccnc1)c1cccs1`, for which the Potency entry is “inactive”.

Take `COc1ccc(C2=Nn3c(nnc3-c3cc(OC)ccc3OC)SC2)cc1`: the Potency result is “inactive”.
